Peg3 promoter – inhibitors of Peg3 promoter | 360,000 compounds, 1.7% hits | HeLa PEG-Prom luciferase reporter, luminescence, overnight | inhibition, % at 20 µM | AID 588405;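 active means inhibition of at least 50% at 20 µM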
TROY NFkB inh – inhibitors of TROY-dependent NF-kB signaling. 360,000 compounds, 0.98% hits. inhibition, % at 10 µM. Q293 LMP1-TROYcd NF-kB luciferase reporter, 4 h;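 active means compounds whose plate-normalised and pattern-corrected inhibition of the luciferase reporter signal at the single screening dose is 50% or more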
KKLEB tox – reduces viability of KKLEB cystic fibrosis airway cells | AID 602141 | KKLEB CF airway cells viability, ATPlite luminescence, overnight; active compounds read low; cells stimulated with P. aeruginosa culture filtrate | 360,000 compounds, 0.36% hits | activity change (cytotoxicity), % at 5 µM;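 active means corrected activity change at or below -50% at 5 µM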
CF NFkB inh – cystic fibrosis NF-kB activation inhibition; inhibition, % at 5 µM; 360,000 compounds, 0.86% hits; KKLEB NF-kB-GFP reporter, PAF-induced, GFP fluorescence overnight; AID 588850;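 active means at least 50% inhibition at 5 µM, scaled per plate between neutral and stimulator controls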;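 further: PAF is a Pseudomonas aeruginosa culture filtrate used as stimulus; plate controls were PAF-stimulated DMSO wells for no effect and unstimulated DMSO wells for full effect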
TWEAK-Fn14 inh – inhibitors of TWEAK-Fn14 interaction signaling; 360,000 compounds, 2% hits; TWEAK-stimulated Fn14 reporter cells, luciferase luminescence, 8 h; inhibition, % at 10 µM; in the data active means inhibition above about 50%
HIF-2a block – HIF-2a inhibition | 786-0 RCC cells HIF-2a reporter, luciferase luminescence, overnight | inhibition, % at 18.8 µM | 360,000 compounds, 0.72% hits | AID 624352;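 active means inhibition of the luminescence signal of 40% or more relative to plate controls, in a single-dose primary screen at 18.75 µM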
* = called active by the depositor. This is a sample that favours compounds with a hit; in the whole collection about 4% have one here.

`CCCN(C(=O)c1c(CC)noc1C)c1c(N)n(Cc2ccccc2)c(=O)[nH]c1=O` gave Peg3 promoter -12.0, TROY NFkB inh -9.0, KKLEB tox 8.9, CF NFkB inh -23.9, TWEAK-Fn14 inh -18.0 and HIF-2a block 0.2.
COc1ccccc1-c1nnc(C2CCN(S(=O)(=O)c3ccccc3[N+](=O)[O-])CC2)o1 was read as Peg3 promoter 10.4, TROY NFkB inh 2.2, KKLEB tox 13.7, CF NFkB inh -21.9, TWEAK-Fn14 inh -8.2 and HIF-2a block 8.4.
Screening CC(C)(C)c1ccc(/C=N/NC(=O)c2ccccn2)cc1 returned Peg3 promoter -88.2, TROY NFkB inh 52.3*, KKLEB tox -34.8, CF NFkB inh -4.6, TWEAK-Fn14 inh 71.0* and HIF-2a block -110.5.
Screening CCCC(C)C(=O)N(Cc1ccccc1)c1ccccn1 (configuration not stated) returned Peg3 promoter 18.0, TROY NFkB inh -0.4, KKLEB tox -2.7, CF NFkB inh 8.0, TWEAK-Fn14 inh 61.5* and HIF-2a block -9.6.
O=C(CCS(=O)(=O)c1ccc(Cl)cc1)Nc1nccs1 was read as Peg3 promoter -29.8, TROY NFkB inh 56.7*, KKLEB tox 3.9, CF NFkB inh 4.8, TWEAK-Fn14 inh 4.9 and HIF-2a block -16.9.
`CCOC(=O)/C=c1\s/c(=C\c2ccc3cc(OC)ccc3c2)c(=O)n1CC(=O)NCC1CCCO1` (configuration not stated) gave Peg3 promoter 60.9*, TROY NFkB inh -18.9, KKLEB tox -8.0, CF NFkB inh -3.3, TWEAK-Fn14 inh -25.3 and HIF-2a block 9.0.
Screening O=C(O)CCn1c(=O)[nH]c(=O)n(CCC(=O)O)c1=O returned Peg3 promoter 88.9*, TROY NFkB inh 1.4, KKLEB tox 0.4, CF NFkB inh 2.6, TWEAK-Fn14 inh 17.9 and HIF-2a block 11.7.
Screening Cc1cc(N(C)C)ccc1N=Nc1ccc2ncccc2c1 returned Peg3 promoter -312.8, TROY NFkB inh 24.4, KKLEB tox -18.3, CF NFkB inh 5.6, TWEAK-Fn14 inh -16.4 and HIF-2a block -234.8.
For CC12CCC3C(CCC4N(CCO)CCC34C)C1CCC2O (configuration not stated) the results were Peg3 promoter 1.2, TROY NFkB inh -7.0, KKLEB tox 1.7, CF NFkB inh 10.7, TWEAK-Fn14 inh 94.3* and HIF-2a block 21.5.
Screening CCn1c(/C=C/c2ccccc2)nc2ccccc21 returned Peg3 promoter -137.0, TROY NFkB inh -36.6, KKLEB tox -52.6*, CF NFkB inh -10.8, TWEAK-Fn14 inh 26.9 and HIF-2a block -175.3.
CCc1nc2ccccc2c(C(=O)OCC(=O)Nc2cccc(S(=O)(=O)N3CCOCC3)c2)c1C was read as Peg3 promoter 76.8*, TROY NFkB inh 68.1*, KKLEB tox 1.2, CF NFkB inh 4.8, TWEAK-Fn14 inh 96.6* and HIF-2a block 11.3.
COc1cc(C2CC(=O)Nc3ccccc3S2)cc(OC)c1OC (configuration not stated) was read as Peg3 promoter 51.3*, TROY NFkB inh 10.7, KKLEB tox -5.0, CF NFkB inh -13.7, TWEAK-Fn14 inh 41.5 and HIF-2a block 10.9.
For CCN(CC)C(=O)CSc1nc(N)c(C#N)c(-c2cccs2)c1C#N the results were Peg3 promoter 26.0, TROY NFkB inh 16.7, KKLEB tox 5.3, CF NFkB inh 7.6, TWEAK-Fn14 inh 21.0 and HIF-2a block 25.7.
Screening CC(=O)N1c2ccccc2N=C(c2ccc(C(F)(F)F)cc2)C1C(=O)NC1CCCC1 (configuration not stated) returned HIF-2a block -17.4.
For CCCCCCc1cc2cc(S(=O)(=O)c3ccc(Cl)cc3)c(=O)oc2cc1O the results were Peg3 promoter 45.4, TROY NFkB inh 53.5*, KKLEB tox -17.1, CF NFkB inh 39.1, TWEAK-Fn14 inh 44.3 and HIF-2a block -18.2.
CCCS(=O)(=O)c1c(S(=O)(=O)CCC)c2c(C)cccn2c1C(=O)N/N=C/c1cc(O)cc(O)c1 was read as Peg3 promoter 53.0*, TROY NFkB inh -2.0, KKLEB tox 0.3, CF NFkB inh 11.2, TWEAK-Fn14 inh -42.8 and HIF-2a block 10.1.
`S=C(Nc1ccc(Br)cc1)Nc1ccc2c(c1)OCCO2` gave Peg3 promoter -251.4, TROY NFkB inh -6.5, KKLEB tox 21.0, CF NFkB inh -12.5, TWEAK-Fn14 inh -13.3 and HIF-2a block -267.6.
For CCc1nc2ccc(C(=O)NC3CCN(Cc4ccccc4)CC3)cn2c1N(C)Cc1cccs1 the results were Peg3 promoter 25.9, TROY NFkB inh 11.0, KKLEB tox -11.0, CF NFkB inh 13.0, TWEAK-Fn14 inh -3.5 and HIF-2a block 10.3.
For O=S(=O)(c1ccccc1)c1nc(NCc2ccccc2)sc1Cl the results were Peg3 promoter 15.8, TROY NFkB inh 25.0, KKLEB tox -5.0, CF NFkB inh 11.2, TWEAK-Fn14 inh 16.2 and HIF-2a block 10.8.
`CN(C)S(=O)(=O)Oc1ccc(C(=O)Nc2cccc(C(F)(F)F)c2)cc1` gave Peg3 promoter -26.1, TROY NFkB inh 15.1, KKLEB tox -3.3, CF NFkB inh -5.9, TWEAK-Fn14 inh 53.7* and HIF-2a block -62.8.
O=C(COC(=O)COc1ccc(Br)cc1)NC1CCCCCC1 was read as Peg3 promoter 7.4, TROY NFkB inh 78.9*, KKLEB tox -1.2, CF NFkB inh 5.0, TWEAK-Fn14 inh 0.7 and HIF-2a block 9.5.
O=C(NNC(=O)c1cc(-c2ccncc2)nc2ccccc12)Nc1ccc(F)cc1 was read as Peg3 promoter -4.5, TROY NFkB inh 15.4, KKLEB tox -3.1, CF NFkB inh -4.5, TWEAK-Fn14 inh 23.6 and HIF-2a block 1.3.
Screening Cc1cc(C)n(-c2ccc(C(=O)Nc3ccc(S(=O)(=O)NCc4ccco4)cc3)cc2)n1 returned Peg3 promoter 20.6, TROY NFkB inh 38.1, KKLEB tox 8.2, CF NFkB inh -6.7, TWEAK-Fn14 inh 59.3* and HIF-2a block 8.8.
Screening Cc1ccc(S(=O)(=O)N2C[C@H]3C(=O)C[C@@H](c4ccccc4)N(S(=O)(=O)c4ccc(C)cc4)[C@H]3C[C@H]2c2ccc(Cl)cc2)cc1 returned Peg3 promoter -9.6, TROY NFkB inh -5.0, KKLEB tox 4.0, CF NFkB inh 14.8, TWEAK-Fn14 inh -1.6 and HIF-2a block 5.8.
`Cc1cc(C)nc(NC(=O)/C=C/c2ccccc2Cl)n1` gave Peg3 promoter -98.0, TROY NFkB inh -41.8, KKLEB tox -4.3, CF NFkB inh 5.0, TWEAK-Fn14 inh -25.0 and HIF-2a block -137.0.
For CCOc1ccc2nc(COC(=O)c3ccncc3)c(C(=O)c3ccccc3)[n+]([O-])c2c1 the results were Peg3 promoter -121.5, TROY NFkB inh 61.1*, KKLEB tox 6.5, CF NFkB inh -9.7, TWEAK-Fn14 inh 52.0* and HIF-2a block -125.1.
